This is a sample that favours compounds with a hit; in the whole collection about 12% have one here.
USP30 block: inhibitors of human USP30 deubiquitinase; purified USP30, Ub-rhodamine cleavage fluorescence; AID 1645860; inhibition, % at 25 µM; Q70CQ3; 47,000 compounds, 5.3% hits
USP8 inh: blocks human USP8 ubiquitin-rhodamine cleavage. inhibition, % at 20 µM. 47,000 compounds, 4.2% hits. AID 1645853. purified USP8, Ub-rhodamine cleavage fluorescence, 30 min
USP17 block: inhibitors of human USP17 deubiquitinase | inhibition, % at 50 µM | A8MUK1 | purified USP17, Ub-rhodamine cleavage fluorescence, 3 h | 47,000 compounds, 6.5% hits
Target sequence (A8MUK1 whole entry, looked up): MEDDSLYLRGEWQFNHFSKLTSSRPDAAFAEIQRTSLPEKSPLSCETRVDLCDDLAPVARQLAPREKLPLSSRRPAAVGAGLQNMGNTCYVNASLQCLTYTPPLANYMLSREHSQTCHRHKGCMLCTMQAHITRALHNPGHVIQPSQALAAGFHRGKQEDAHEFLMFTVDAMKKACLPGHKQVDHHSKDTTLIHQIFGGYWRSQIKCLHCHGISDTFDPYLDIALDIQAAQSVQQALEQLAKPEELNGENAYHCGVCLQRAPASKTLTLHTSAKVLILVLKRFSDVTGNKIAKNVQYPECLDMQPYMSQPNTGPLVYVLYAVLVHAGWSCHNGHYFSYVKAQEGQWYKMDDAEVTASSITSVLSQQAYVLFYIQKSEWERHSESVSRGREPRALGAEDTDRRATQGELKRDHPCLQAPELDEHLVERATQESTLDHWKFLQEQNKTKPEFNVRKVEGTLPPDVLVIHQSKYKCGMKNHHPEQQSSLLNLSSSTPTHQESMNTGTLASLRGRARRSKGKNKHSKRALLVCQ
Starred values were filed as active, the others as inactive. Cut-off read from the data, not from the text of the source: active = inhibition above about 30%; inactive = the rest.

For COc1ccccc1-c1nc(-c2nnn(Cc3ccccc3)c2C)no1 the results were USP30 block 27, USP8 inh 8 and USP17 block 24.
Screening Cc1cc(C)c2cc(CN(C(=O)Nc3ccc(Cl)cc3)C3CCCC3)c(=O)[nH]c2c1 returned USP30 block 36*, USP8 inh 24 and USP17 block 8.
Screening O=C(CCCn1c(=O)c2ccccc2n(Cc2ccc(F)cc2)c1=O)NCc1ccco1 returned USP30 block 1, USP8 inh 13 and USP17 block 3.
For CCN1CCN(c2ncc3c(=O)n(CCc4ccccc4)ccc3n2)CC1 the results were USP30 block 39*, USP8 inh 16 and USP17 block 26.
O=C(O)c1ccccc1C(=O)N1CCN(c2ccc(C(F)(F)F)cn2)CC1 was read as USP30 block 32*, USP8 inh 15 and USP17 block 19.
O=C(Cc1noc2ccccc12)NCC(=O)Nc1ccc(Cl)cc1 was read as USP30 block 25, USP8 inh 15 and USP17 block 77*.
Screening Cc1cnc(C(=O)Nc2ccc(C3CCc4nncn4C3)cc2)cn1 (stereo unspecified) returned USP30 block 9, USP8 inh -10 and USP17 block 3.
`O=C(COc1ncnc2ccccc12)Nc1ccc2c(c1)OC1(CCCC1)O2` gave USP30 block 10, USP8 inh 58* and USP17 block 60*.
`CC1=C(c2ccc(F)cc2)S(=O)(=O)N=C1Nc1ccc(Cl)cc1` gave USP30 block 0, USP8 inh 0 and USP17 block 56*.
Screening O=C(c1cc(-c2ccn(C3CCCC3)n2)n2ccccc12)N1CCCC1 returned USP30 block -59, USP8 inh -5 and USP17 block -28.
For COc1ccccc1-c1nnc(SCC(=O)c2ccc3c(c2)NC(=O)CO3)n1Cc1ccco1 the results were USP30 block -16, USP8 inh -9 and USP17 block 37*.
`O=C(c1ccccc1)C(CC(=O)N1CCCC1)c1nc2ccccc2s1` (stereo unspecified) gave USP30 block 8, USP8 inh -5 and USP17 block 7.
O=C(NC1CCCCC1)C(c1ccccc1F)N(Cc1cccnc1)C(=O)Cc1c[nH]c2ccccc12 (stereo unspecified) was read as USP30 block 11, USP8 inh 8 and USP17 block -4.
For COc1cccc(-n2cnc3cc(C(=O)N4CCCCC4)ccc3c2=O)c1 the results were USP30 block 19, USP8 inh 19 and USP17 block 11.
COc1cccc(-c2nnc(NC(=O)CSc3ccc(Cl)cc3)o2)c1 was read as USP30 block 26, USP8 inh 0 and USP17 block 22.
`O=C(COc1ccc(C2CCCCC2)cc1)Nc1ccc2oc(-c3cccnc3)nc2c1` gave USP30 block 26, USP8 inh -13 and USP17 block 0.
O=C(NC1CCCCC1)C(c1ccc(Cl)cc1)N(C(=O)c1cnccn1)c1ccc2c(c1)OCO2 (stereo unspecified) was read as USP30 block -2, USP8 inh 21 and USP17 block 43*.
For Clc1cccc(C2(c3nc(Cc4ccccc4)no3)CCOCC2)c1 the results were USP30 block 2, USP8 inh 7 and USP17 block 5.
For C=C1C=C(CCC(=O)O)C(=O)OC1/C=C/C=C/C (stereo unspecified) the results were USP30 block 80*, USP8 inh 98* and USP17 block 101*.
O=C(CCc1ccc2[nH]ccc2c1)NCc1ccc(F)cc1 was read as USP30 block -55, USP8 inh -12 and USP17 block -21.
`CC1CCCN(S(=O)(=O)c2ccc(-n3cnc(C(=O)N4CCCC4)c3)nc2)C1` (stereo unspecified) gave USP30 block 46*, USP8 inh -5 and USP17 block 29.
CC(C)(C)C(=O)NC(c1ccccc1)c1nnc(N2CCOCC2)o1 (stereo unspecified) was read as USP30 block 3, USP8 inh 7 and USP17 block 4.
Cc1c(C(=O)N2CCOCC2)cnn1-c1ccc(-c2nc(C(C)(C)C)no2)cn1 was read as USP30 block -6, USP8 inh -7 and USP17 block -2.
COc1ccccc1NC(=O)c1cn(C)c2c(=O)n(-c3ccccc3)c(=O)[nH]c12 was read as USP30 block 14, USP8 inh -2 and USP17 block 12.
For Cc1ccc(CNC(=O)c2nn(-c3ccccc3F)nc2CO)cc1 the results were USP30 block -58, USP8 inh 1 and USP17 block -5.
Screening Cc1ccc(CN2C[C@@H]3[C@@H](C(=O)NCC4CC4)CCS(=O)(=O)[C@@H]3C2)cc1 returned USP30 block 19, USP8 inh 2 and USP17 block 17.
`Cc1nc2ccccn2c1CC(=O)Nc1cccc(C2CCc3nncn3C2)c1` (stereo unspecified) gave USP30 block 12, USP8 inh 36* and USP17 block 0.
`COc1cc(C2C3=C(CC(c4ccco4)CC3=O)Nc3ccccc3N2C(=O)c2ccccc2)cc(OC)c1OC` (stereo unspecified) gave USP30 block -8, USP8 inh 34* and USP17 block 6.
`O=C(NCc1ccc(F)cc1)c1nnc(Cc2ccc(Cl)cc2)o1` gave USP30 block 3, USP8 inh 9 and USP17 block 4.
COc1cccc(CC(=O)N2CCN(C(=O)C(C)C)CC3(CNC(=O)C3)C2)c1 (stereo unspecified) was read as USP30 block 3, USP8 inh -12 and USP17 block 1.
CCCCCC(=O)N1c2ccccc2NC2=C(C(=O)CC(c3ccc(OC)c(OC)c3)C2)C1c1cccnc1 (stereo unspecified) was read as USP30 block 28, USP8 inh 5 and USP17 block 16.
`CNC(=O)c1c2n(c3ncccc13)CCN(S(=O)(=O)c1ccc(C(C)(C)C)cc1)C2` gave USP30 block -32, USP8 inh 0 and USP17 block -24.
CCC(=O)Nc1ccc(C(=O)CN2C(=O)NC(c3ccccc3)(c3ccccc3)C2=O)cc1 was read as USP30 block -62, USP8 inh -6 and USP17 block -8.
`O=C(Cn1cnc2sc3c(c2c1=O)CCC3)N1CCc2ccccc21` gave USP30 block -30, USP8 inh 48* and USP17 block 16.
`Cc1ccc(CS(=O)(=O)c2cn(CC(=O)Nc3cccc(F)c3)c3ccccc23)cc1` gave USP30 block -38, USP8 inh 25 and USP17 block 9.
Screening Cn1cc(C(=O)Nc2ccccc2Cl)c2[nH]c(=O)n(Cc3ccccc3)c(=O)c21 returned USP30 block -54, USP8 inh -11 and USP17 block -20.
